HT1080 IDH1KD tx = qHTS for induction of synthetic lethality in tumor cells producing 2HG: qHTS for the HT-1080-IDH1KD cell line; Potency, µM (top dose mostly 46.1 µM), for inactives: top-dose activity, negative = toxicity, hits mostly cytotoxic; 360,000 tested, 2% active; HT-1080 IDH1 knockdown viability, ATP luminescence, 48 h; AID 686971, 2013;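 also: 0% = DMSO wells and -100% = cell-free medium wells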
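CellTiter-Glo luminescence after 48 h compound exposure at 37 degrees C of IDH1-knockdown HT-1080 cells in 5% FBS RPMI. %Activity scaled between DMSO wells and cell-free media wells, with curves fitted and assigned curve classes.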
HT1080NT lethal = qHTS for induction of synthetic lethality in tumor cells producing 2HG: qHTS for the HT-1080-NT fibrosarcoma cell line; Potency, µM (series often up to 46.1 µM), inactives show top-dose activity, negative = less viability, hits mostly cytotoxic; 360,000 tested, 1.6% active; AID 686970, 2013; HT-1080-NT fibrosarcoma viability, CellTiter-Glo ATP luminescence, 48 h;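 also: NT is the 2HG producing partner of a matched IDH1 knockdown line; 0% = DMSO-treated cells and -100% = media-only wells without cells; nearly all actives have a fitted effect of over 55% in size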
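Fibrosarcoma NT cells, 750 per well in 5% FBS RPMI, were exposed to compound for 48 hours. Viability: CellTiter-Glo luminescence.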
KB-3-1 cytotox = qHTS assay for MDR1-selective chemotherapeutics: Primary screen using the parental adenocarcinoma cell KB-3-1. KB-3-1 viability, CellTiter-Glo ATP luminescence, 72 h. Potency, µM (titrated, usually from 46.1 µM), hits mostly cytotoxic. 400,000 tested, 1.4% active; also: % is scaled to controls: 0 for no effect and ±100 for the full control effect; nearly all actives have a fitted effect of over 60% in size
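Screening of KB-3-1 cells (DMEM, 10% FBS, phenol-red free) ran from lowest to highest compound concentration; after 72 h at 37 °C viability was read luminescently and curves fitted.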
KB-V1 cytotox = qHTS assay for MDR1-selective chemotherapeutics: Primary screen using the drug-selected MDR subline cells KB-V1 | KB-V1 MDR cells viability, CellTiter-Glo, 72 h | Potency, µM (highest dose often 46.1 µM), usual class: cytotoxic | 400,000 tested, 3.4% active | AID 1347076, 2019; also: % is scaled to controls: 0 for no effect and ±100 for the full control effect; nearly all actives have a fitted effect of over 60% in size
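Cells of the MDR subline KB-V1 are plated, dosed with compound at multiple concentrations, and incubated 72 h at 37 degrees C; CellTiter-Glo is then added and luminescence read after 10 min.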
SW480 rereplic = A quantitative high throughput screen for small molecules that induce DNA re-replication in SW480 colon adenocarcinoma cells; 340,000 tested, 1.8% active; AID 624297, 2012; Potency, µM (titrated, usually from 46.1 µM), for inactives: at the top dose re-replication activation, hits mostly activators; SW480 DNA re-replication, Hoechst DNA content imaging, 48 h; also: % of control where 0% means no effect; nearly all actives have a fitted effect of over 55% in size
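SW480 cells exposed to compounds for 48 hr at 37 C, 5% CO2, then Hoechst-stained 40 min. Nuclear DNA content imaged by fluorescence scanning (405 nm excitation, 500-530 nm emission); re-replication scored as increased high-intensity nuclei.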
MCF10A rerep = A quantitative high throughput screen for small molecules that induce DNA re-replication in MCF 10a normal breast cells; MCF 10A DNA re-replication, Hoechst nuclear intensity, 48 h; Potency, µM (doses to about 46.1 µM), inactives show at the top dose activity, positive = re-replication, actives largely listed as activators; 350,000 tested, 2.9% active; AID 624296, 2012; also: % of control where 0% means no effect; nearly all actives have a fitted effect of over 50% in size
An asterisk follows results filed as active; [ ] = another dose, or the depositor's remark. An excerpt weighted towards active compounds, which were near 8% of everything screened. Calls follow the shape of the dose curve; as a rule, active = well fitted curve in the direction sought with a large enough effect; inconclusive = small, poorly fitted or top-dose-only effect, or another doubt; inactive = no such curve, though single readings can be large; an effect the other way counts as inactive or inconclusive. Potency is read from the fitted curve at half-maximal effect.

What do the screens show for `CC(=O)Nc1ccccc1`?
HT1080 IDH1KD tx: 16%; HT1080NT lethal: 15%; KB-3-1 cytotox: inactive; KB-V1 cytotox: inactive; SW480 rereplic: -8%; MCF10A rerep: 1%

Results for O=C(Nc1ccc(Cc2ccncc2)cc1)C1CCC(N2C(=O)C3C4C=CC(C4)C3C2=O)CC1 (centres undefined) ?
HT1080 IDH1KD tx: 2%; HT1080NT lethal: inconclusive; KB-3-1 cytotox: inactive; KB-V1 cytotox: inconclusive; SW480 rereplic: -9%; MCF10A rerep: -11%

Results for N#C/C(=C/C=C/c1ccccc1)C(=O)Nc1ccccc1 ?
HT1080 IDH1KD tx: inconclusive; HT1080NT lethal: -21%; KB-3-1 cytotox: inactive; KB-V1 cytotox: 16µM*; SW480 rereplic: inconclusive; MCF10A rerep: 17%

Results for Cc1cccc(C(=O)NCC(=O)N2CCN(c3ccccn3)CC2)c1 ?
HT1080 IDH1KD tx: 0%; HT1080NT lethal: -1%; KB-3-1 cytotox: inactive; KB-V1 cytotox: 21µM*; SW480 rereplic: -7%; MCF10A rerep: 2%

How did CCOc1ccccc1NC(=O)C1CCN(S(=O)(=O)c2ccc3[nH]c4c(c3c2)CCCCC4)CC1 do in these assays?
KB-3-1 cytotox: inactive; KB-V1 cytotox: inactive

How did NS(=O)(=O)c1ccc(O)c(NC(=O)c2ccc([N+](=O)[O-])o2)c1 do in these assays?
HT1080 IDH1KD tx: inconclusive; HT1080NT lethal: inconclusive; KB-3-1 cytotox: inconclusive; KB-V1 cytotox: inconclusive; SW480 rereplic: 12µM*; MCF10A rerep: inconclusive

What do the screens show for `Cc1ccc2nc(-c3ccc(NC(=O)c4ccccc4S(C)(=O)=O)cc3)sc2c1`?
KB-3-1 cytotox: inactive; KB-V1 cytotox: inactive

Results for O=C(O)CSc1nnc(COc2ccccc2)n1-c1ccccc1 ?
HT1080 IDH1KD tx: -1%; HT1080NT lethal: 11%; KB-3-1 cytotox: inactive; KB-V1 cytotox: inactive; SW480 rereplic: 1%; MCF10A rerep: 0%

Results for COc1cccc(NS(=O)(=O)c2ccc3c(c2)CCCN3C(C)=O)c1 ?
HT1080 IDH1KD tx: -8%; HT1080NT lethal: -15%; KB-3-1 cytotox: inactive; KB-V1 cytotox: 21µM*; SW480 rereplic: inconclusive; MCF10A rerep: inconclusive

What do the screens show for `COc1ccc2c(c1)c(CC(=O)Nc1ccccc1OC)c(C)n2C(=O)c1ccc(Cl)cc1`?
HT1080 IDH1KD tx: -14%; HT1080NT lethal: 0%; KB-3-1 cytotox: inconclusive; KB-V1 cytotox: inconclusive; SW480 rereplic: 0%; MCF10A rerep: 16µM*

What do the screens show for `CSc1nnc(NC(=O)c2cc(=O)c3cc(C)c(C)cc3o2)s1`?
KB-3-1 cytotox: inactive; KB-V1 cytotox: inconclusive

Results for Cc1ccc(S(=O)(=O)Nc2ccc(-c3nc4ccc(C)cc4s3)cc2)cc1 ?
HT1080 IDH1KD tx: -21%; HT1080NT lethal: 0%; KB-3-1 cytotox: inactive; KB-V1 cytotox: inactive; SW480 rereplic: inconclusive; MCF10A rerep: 23µM*

What do the screens show for `O=C(c1ccccc1)c1ccc(OCC(O)CNCc2ccc(F)cc2)cc1` (centres undefined)?
HT1080 IDH1KD tx: 21µM*; HT1080NT lethal: inconclusive; KB-3-1 cytotox: inactive; KB-V1 cytotox: 23µM*; SW480 rereplic: 5%; MCF10A rerep: 19%

Results for O=c1cc2nc(-c3ccccc3F)nc(SCc3ccc(Br)cc3)n2[nH]1 ?
KB-3-1 cytotox: inactive; KB-V1 cytotox: inactive

Results for COc1ccc(S(=O)(=O)Nc2cc3c4c(oc3c3ccccc23)CC(C)(C)CC4=O)cc1 ?
HT1080 IDH1KD tx: inconclusive; HT1080NT lethal: inconclusive; KB-3-1 cytotox: inconclusive; KB-V1 cytotox: inconclusive; SW480 rereplic: -3%; MCF10A rerep: -189%[0.0737 µM]

How did C#CCN(Cc1ccco1)C(=O)c1ccc(OC2CCN(Cc3ccccn3)CC2)cc1 do in these assays?
HT1080 IDH1KD tx: -1%; HT1080NT lethal: -1%; KB-3-1 cytotox: inactive; KB-V1 cytotox: 16µM*; SW480 rereplic: 6%; MCF10A rerep: inconclusive

What do the screens show for `Cc1ccc2[nH]c3c(NCc4ccco4)ncnc3c2c1`?
HT1080 IDH1KD tx: -21%; HT1080NT lethal: -8%; KB-3-1 cytotox: 13µM*; KB-V1 cytotox: 18µM*; SW480 rereplic: 8%; MCF10A rerep: inconclusive

Results for O=c1c2cn[nH]c2nc(SCc2cccc(Br)c2)n1-c1ccc(Cl)cc1 ?
KB-3-1 cytotox: inactive; KB-V1 cytotox: inactive

What do the screens show for `O=C(Nc1ccc(F)cc1F)c1ccc2c(O)c(S(=O)(=O)c3ccc(Cl)cc3)c(=O)[nH]c2c1`?
KB-3-1 cytotox: inactive; KB-V1 cytotox: inactive

What do the screens show for `Cc1ccc(CNC(=O)C2CCCN(c3ncnc4onc(-c5ccc(F)cc5)c34)C2)cc1` (centres undefined)?
KB-3-1 cytotox: inactive; KB-V1 cytotox: inactive

What do the screens show for `CC(C)Nc1ccccc1`?
HT1080 IDH1KD tx: 9%; HT1080NT lethal: 17%; KB-3-1 cytotox: inactive; KB-V1 cytotox: inactive; SW480 rereplic: -4%; MCF10A rerep: -2%

How did C/C(=N\NC(=O)c1ccccc1)c1ccc(NC(=O)c2cccs2)cc1 do in these assays?
HT1080 IDH1KD tx: -2%; HT1080NT lethal: -1%; KB-3-1 cytotox: inactive; KB-V1 cytotox: inactive; SW480 rereplic: 1.5µM*; MCF10A rerep: 17%

How did CCOc1ccc(/C=C2\SC(=S)N(CCCC(=O)NCCCN3CCOCC3)C2=O)cc1 do in these assays?
HT1080 IDH1KD tx: 16µM*; HT1080NT lethal: inconclusive; KB-3-1 cytotox: inactive; KB-V1 cytotox: inactive; SW480 rereplic: 16µM*; MCF10A rerep: inconclusive

What do the screens show for `COc1cccc(C2Nc3ccccc3-c3nnc(SCc4ccccc4)nc3O2)c1OC` (centres undefined)?
KB-3-1 cytotox: inactive; KB-V1 cytotox: inactive

How did Cc1ccc(Nc2nc(-c3ccccc3)c(CC(=O)O)s2)cc1 do in these assays?
HT1080 IDH1KD tx: -28%; HT1080NT lethal: inconclusive; KB-3-1 cytotox: inactive; KB-V1 cytotox: inactive; SW480 rereplic: -2%; MCF10A rerep: 26%

Source: PubChem BioAssay (National Center for Advancing Translational Sciences (NCATS))
